From PubChem BioAssay AID2284357 (EPA ToxCast)
Results filed as inconclusive are left out. Activity calls are given as the source filed them. Rule for the calls: active = hit-call score of the fitted dose curve at least 0.9, where 1 is the maximum; inconclusive = response in the unintended direction; inactive = score below 0.9.

test system: zebrafish Androgen Receptor (AR), gene 100005148; assay: ATG_zfAR_EcoTox2: Attagene TRANS-FACTORIAL EcoTox-2 HepG2 Assay for zebrafish Androgen Receptor (AR)
Method: ATG_EcoTox2 is a cell-based, multiplexed assay created by modifying the existing Attagene TRANS-FACTORIAL system to include a panel of nuclear receptors from some or all the following species: human (Homo sapiens), african clawed frog (Xenopus laevis), rainbow trout (Oncorhynchus mykiss), japanese medaka (Oryzias latipes), and zebrafish (Danio rerio). The ECOTOX2-FACTORIAL format uses HepG2, a human liver cell line, with measurements taken at 24 hours after chemical dosing in a 24-well plate. ATG_zfAR_EcoTox2 is one of 29 assay components calculated in the ATG_EcoTox2 assay. It is designed to make measurements of mRNA induction, a form of inducible reporter, as detected with fluorescence intensity signals by Reverse transcription polymerase chain reaction (RT-PCR) and Capillary electrophoresis technology.The assay endpoint ATG_zfAR_EcoTox2 was analyzed in the positive analysis fitting direction relative to DMSO as the negative control and baseline of activity. Using a type of inducible reporter, measures of mRNA for gain-of-signal activity can be used to understand the reporter gene at the transcription factor-level as they relate to the gene AR. Furthermore, this assay endpoint can be referred to as a primary readout, because this assay has produced multiple assay endpoints where this one serves a reporter gene function. To generalize the intended target to other relatable targets, this assay endpoint is annotated to the nuclear receptor intended target family, where the subfamily is steroidal.
Human liver HepG2 cells are transiently transfected with multiple reporter transcription units (MRTUs) in 6-well plates using FuGene 6 reagent (Roche; 3 ml FuGene/1 mg DNA). The MRTU constructs are regulated by a cis-regulating element (promoter). Each RTU expresses a GAL4-UAS that regulates the transcription of a nearby target reporter gene sequence. A major difference between the CIS and TRANS system is that in CIS activities of endogenous TFs are measured, whereas the TRANS assay evaluates changes in activities of exogenous, chimeric NR-Gal4 proteins. […] At the end of 24 hour incubation, total RNA was isolated using TriZol reagent (Invitrogen). The isolated RNA is then reverse-transcribed using oligo(dT) primer and Mo-MLV reverse transcriptase (Invitrogen) with DNAse I (Ambion) treatment for 30 min. The one-tenth of the produced cDNA was amplified by PCR using Taq DNA polymerase (Invitrogen) and two reporter sequence-specific primers. The PCR products were fluorescently labeled by primer extension with 6-arboxyfluorescein (6-FAM) 5'-labeled reporter sequence-specific primer (2 min at 95 C, 20 s at 68 C and 10 min at 72 C) and these products were digested with 5U of HpaI (New England Biolabs) for 2h at 37 C. The fragments were purified using Qiaquick PCR columns (Qiagen), analyzed on an ABI 3130xL genetic analyzer (Applied Biosystems) with peak positions identified by using a set of X-rhodamine (ROX)-labeled MapMarker1000 molecular weight standards (BioVentures). The raw capillary electrophoresis data was processed using Attagraph software (Attagene).

| SMILES | outcome |
| --- | --- |
| CC(C)(Oc1ccc(C2CC2(Cl)Cl)cc1)C(=O)O (centres undefined) | inactive |
| CC(c1cc2ccccc2s1)N(O)C(N)=O (centres undefined) | inactive |
| C[C@]12C=CC(=O)C=C1CC[C@@H]1[C@@H]2C(=O)C[C@@]2(C)[C@H]1CC[C@]2(O)C(=O)CO | inactive |
| Cc1ccc(C)c(OCCCC(C)(C)C(=O)O)c1 | inactive |
| CC(C)OC(=O)C(C)(C)Oc1ccc(C(=O)c2ccc(Cl)cc2)cc1 | inactive |
| C[C@@H]1C[C@H]2[C@@H]3CCC4=CC(=O)C=C[C@]4(C)[C@@]3(F)[C@@H](O)C[C@]2(C)[C@@]1(O)C(=O)COP(=O)(O)O | inactive |
| CC(C)(Oc1ccc(Cl)cc1)C(=O)O | inactive |
| C=C(c1ccc(C(=O)O)cc1)c1cc2c(cc1C)C(C)(C)CCC2(C)C | inactive |
| Cc1cccc(Nc2cc(Cl)nc(SCC(=O)O)n2)c1C | inactive |
